# Measurements reported in ChEMBL document CHEMBL3988442, “University of Dundee, Small-Polar-MMV Screening Library” (2021).
# Among all 48,000 compounds or so, about 13,000 (27%) showed an effect of 50% or more. This is one part of the list.
# Test system: Wolbachia pipientis
# Test: Anti-Wolbachia Cell-Based Screen
# Type: functional
# Set-up: scale not given: in the data most compounds retested in dose-response had high values
# Details: 5 µM
row,SMILES,Percent Effect [%]
1,O=C(C1CCCC1)N1CCOC(c2nc(-c3ncccn3)no2)C1 (stereo unspecified),90.83
2,Cc1ccc(CN2CCc3ncnc(OC(C)C)c3CC2)s1.O=C(O)C(F)(F)F,-2.547
3,N#Cc1cccnc1N1CCN(C(=O)c2cccs2)CC1,-4.28
4,O=C(NCCC1=CCCCC1)c1n[nH]c2c1CCCC2,109.4
5,CNc1cc(C2CCCN2C(=O)c2ccc3oc(=O)n(C)c3c2)ccn1 (stereo unspecified),-0.2257
6,CN(C)[C@@H]1CN(C(=O)c2ccc(C#N)cc2)[C@@H]2CCCO[C@H]12.O=C(O)C(F)(F)F,5.598
7,O[C@H]1[C@H](n2cc(-c3cccnc3)nn2)c2ccccc2C12CCNCC2,12.4
8,CCS(=O)(=O)N1C[C@H]2CN(CC3CC3)C(=O)[C@H]2C1,114.7
9,Cc1noc(C)c1C(=O)N1CCCC(c2nccn2Cc2cscn2)C1 (stereo unspecified),-18.15
10,Cc1c(NCc2cccc(C#N)c2)cccc1S(=O)(=O)NC1CC1,-25.48
11,CCOCCN1CCN(Cc2nc(C3CC3)no2)CC1CC (stereo unspecified),-17.64
12,Clc1cncc(NCc2cccc(COC3CCOCC3)c2)n1,-1.49
13,COCCN1CCC2(COCc3c(C)nc(N4CCOCC4)nc32)C1.O=C(O)C(F)(F)F (stereo unspecified),8.185
14,Cc1nc2c(c(N3C[C@@H](C)[C@@](C)(O)C3)n1)CCC2,13.84
15,Cc1cc(N2CCc3c(nc(C(C)C)n3C)C2)nc(N)n1,12.43
16,CCCN1CCCn2nc(CNC(=O)CC(C)n3ccnc3C)cc2C1 (stereo unspecified),-9.141
17,CC[C@@H](CO)Nc1cc(-c2cn[nH]c2)ncn1,98.52
18,CC(NC(=O)N1CCN(c2cccs2)CC1)c1ccc(C#N)cc1 (stereo unspecified),-13.59
19,Cn1cc(-c2ccnc(NCC3CCCCO3)n2)cn1 (stereo unspecified),-0.1287
20,CC(C)C(NC(=O)Nc1ccccn1)c1cccs1 (stereo unspecified),56.05
21,COc1ccc(CNCc2ccnc(N3CCOCC3)c2)c(OC)c1,-1.923
22,O=C1C[C@H]2CC[C@@H](CN1)N2C(=O)CCc1ccsc1,104.7
23,CC(=O)c1c(F)cccc1NC1CCN(C(=O)CC(C)C)CC1,-2.175
24,CN(C)CCN1CCOCC2(CCCN(C(=O)c3cccc(O)c3)C2)C1 (stereo unspecified),-3.261
25,O=C(COCC1CC1)N1CCN(C(=O)Cc2ccccn2)CC1,1.286
26,Cc1nn(-c2ccccc2)c2c1C(c1ccc(C(=O)O)cc1)CC(=O)N2 (stereo unspecified),-3.155

row,SMILES,Percent Effect [%]
1,Cc1nn(C)c(C)c1CCC(=O)N1CCCC(n2cccn2)C1 (stereo unspecified),104.5
2,CC(C)NC(=O)C[C@@H]1CCNC[C@@H]1Cc1cc(-c2ccccc2)on1,3.733
3,O=C(c1ccc[nH]1)N1CCc2nnc(Cn3cccn3)n2CC1,121.3
4,CC(C)=CCN1CCNC(=O)C1CC(=O)N1CCc2sccc2C1 (stereo unspecified),13
5,CC(=O)N1CCc2c(nc(N(C)C)nc2NCc2cccs2)C1,5.703
6,CCCN1CCC(NC(=O)c2csc(C)c2-c2ccccc2)CC1,2.697
7,COCc1cc(N2CCN(c3ccc(Cl)cn3)CC2)n2nccc2n1,-13.5
8,Cl.Cl.Cl.O[C@@H]1C[C@@](CNCc2ccccn2)(COc2cccnc2)C[C@@H]1O,-17.47
9,O=c1[nH]nc(CNCc2ccc(OC34CCCN(CC3)C4)cc2)[nH]1 (stereo unspecified),93.23
10,CC(C)(C)c1n[nH]c(C2CN(C(=O)c3cc(C4CC4)[nH]n3)CCO2)n1 (stereo unspecified),116
11,COCCCC1(CO)CCCN(C(=O)c2cnc3c(c2)CCCC3)C1 (stereo unspecified),-5.76
12,CC(=O)NCc1nc(CC(C)C)nn1-c1cccc(C)c1,-6.896
13,Cn1cc(CN2CCCC23CCN(C(=O)c2cccn2C)CC3)cn1.O=C(O)C(F)(F)F,-11.73
14,Cn1ncc2c(=O)[nH]c(CN3CCCc4cc(F)ccc43)nc21,-1.731
15,CCOC(=O)c1ccc(CNC(=O)c2ccc(C)nc2)o1,18.5
16,Cc1noc(CN2CCN(CCS(C)(=O)=O)CC2)n1,-3.839
17,CCN(CC(C)C#N)C(=O)CNc1ccc(F)c(C)c1 (stereo unspecified),98.55
18,CC(Cc1ccc(C(F)(F)F)cc1)C(=O)N1CCCS1(=O)=O (stereo unspecified),-11.51
19,CCC(OC)C(=O)N1CCC2(CC1)c1nc[nH]c1CCN2S(C)(=O)=O (stereo unspecified),-9.741
20,c1ccc2c(c1)CC(N1CCCC(NCc3cccc4nonc34)C1)C2 (stereo unspecified),-10.52
21,CC1CN(C(=O)c2nccnc2N)c2ccc(F)cc2O1 (stereo unspecified),-7.593
22,CN1C[C@@H](C(=O)NC2CC2)[C@@]2(COc3ccc(F)cc3C2=O)C1,74.8
23,O=C1O[C@@H]2CN(c3ccccn3)C[C@@H]2N1CCCc1ccc(F)cc1,2.286
24,CC(=O)N[C@@H]1CN(S(=O)(=O)Cc2ccccc2)C[C@H]1C(C)C,4.897
25,CC(=O)N1CCC(N[C@@H]2CO[C@H](CNC(=O)C3CCCC3)[C@H]2O)CC1,-17.04
26,CN(C)Cc1cc(C2CCN(C(=O)C3CCCNC3)CC2)nn1C.Cl (stereo unspecified),84.37

row,SMILES,Percent Effect [%]
1,O=C(NCc1cccs1)[C@H]1CO[C@H]2CCN(C3CCCC3)C[C@H]2C1.O=C(O)C(F)(F)F,106.7
2,O=C(Nc1cn[nH]c1)NC1CCN(c2ccccc2OC(F)F)C1 (stereo unspecified),-20.77
3,Cc1cc(CC(=O)NCC(O)c2ccc(OC(F)F)cc2)n[nH]1 (stereo unspecified),-1.889
4,CCc1nc(C2CCCN2C(=O)CCCOc2cccc(F)c2)no1 (stereo unspecified),-10.09
5,CN(C)c1ncc(CNC2CC(=O)N(CCc3cccc(Cl)c3)C2)s1 (stereo unspecified),116.6
6,CC(=O)N1CCN(C(=O)NCCCN(C(C)C)S(C)(=O)=O)CC1,-2.467
7,O=C(C1CC=CC1)N1CC[C@@H]2O[C@H](COCC3CCOCC3)CC[C@@H]21,2.259
8,COc1cc(C(=O)N2CCCS2(=O)=O)ccc1C,-0.1842
9,CNC(=O)c1ncn2c1CN(CCC(C)C)S(=O)(=O)c1ccccc1-2,5.918
10,COc1ccc2c(c1)nc1n2[C@@H](CN(C2CCC2)C2CCC2)COC1,-7.437
11,NC(=O)[C@@H]1CN2CCN(C(=O)C3CC3)C[C@@H]2[C@H]1c1ccccc1,100.9
12,c1cncc(CN2CCC(c3ccnc4nccn34)C2)c1 (stereo unspecified),122.6
13,Cc1ccc(N2CCCC(NCC(=O)Nc3cc(C)no3)C2)nn1 (stereo unspecified),8.409
14,Cn1cnnc1C1CCCN(C(=O)COc2ccccc2Cl)C1 (stereo unspecified),152.2
15,CN(C)C(=O)C1CCN(C2CCN(CC3CC3)CC2)CC1.O=C(O)C(F)(F)F.O=C(O)C(F)(F)F,109
16,O=C([C@@H]1CCCO1)N1CCn2c(Cn3cccn3)cnc2C1,2.282
17,Cn1cc(CNCC2(N3CCCCC3)Cc3ccccc3C2)cn1,-0.5934
18,Cc1nc(NC2CCCC2)cc(C2CCN2C(=O)c2ccccn2)n1 (stereo unspecified),140.6
19,CCOc1ccccc1C(=O)Nn1c(C)cc(C)cc1=O,121
20,CNS(=O)(=O)c1ccc(CN2CCCC2c2ccc(F)cc2)cc1 (stereo unspecified),-2.722
21,O=C(NCc1ccccc1)c1nnc2ccc(N3CCOCC3)cc2n1,4.321
22,CCCc1cnc(C)nc1NC(C)Cc1cnccn1 (stereo unspecified),-13.48
23,O=C(COCC(F)(F)F)NC1CCCc2cc(OC(F)F)ccc21 (stereo unspecified),-1.083
24,COCc1cnc2n1CCN(S(=O)(=O)c1c(C)nn(C)c1C)C2C (stereo unspecified),-6.968
25,CC(C)c1nc(CN(C)C(=O)C2CC(=O)N(Cc3ccncc3)C2)cs1 (stereo unspecified),6.051
26,CC(C)c1cc(C(=O)N(c2ccc(F)cn2)C2CCOCC2)nn1C,-15.95

row,SMILES,Percent Effect [%]
1,Cc1ccc(OC2(C(=O)O)CCN(C(=O)c3ccccc3F)CC2)cn1,-3.687
2,Cc1ccsc1CN(CCN(C)C)C(=O)c1ccc(C#N)nc1,-1.147
3,Cc1nc2c(c(C)c1CC(=O)NC(C)c1ccccc1)c(=O)[nH]n2C (stereo unspecified),-24.46
4,CCCc1ccc(CN2CCN(c3ncccn3)[C@@H]3CS(=O)(=O)C[C@@H]32)o1,-1.361
5,COCCOc1ccc(NC(=O)C2CC(=O)N(C)C2)cn1 (stereo unspecified),-11.2
6,Fc1ccccc1CN1C[C@@H]2CN(Cc3cccnc3)CCO[C@@H]2C1.O=C(O)C(F)(F)F.O=C(O)C(F)(F)F.O=C(O)C(F)(F)F,0.8548
7,CC(C)COC1CCN(C(=O)c2ccc(C(F)(F)F)[nH]c2=O)CC1,17.18
8,CNC(=O)C1CCCCN1C(=O)c1csc(-c2ccc(C)o2)n1 (stereo unspecified),-2.315
9,O=C(O)C(F)(F)F.O=C(c1cscn1)N1CCc2ncc(CN3CCCC3)n2CC1,-30.66
10,CSCc1ccc(N2CCC(C(O)CC(C)C)CC2)nc1 (stereo unspecified),-3.23
11,CC(C)(NCC(=O)N1CCCC(C(N)=O)C1)c1ccc(Cl)cc1 (stereo unspecified),1.343
12,CCOC(C)c1noc(CN2CCCN(c3ccccn3)CC2)n1 (stereo unspecified),3.417
13,CCN1CCN(c2ncc(-c3cc(C)no3)c(-c3ccco3)n2)CC1,110.6
14,CN(Cc1cccc(-n2cccn2)c1)Cc1cccs1,32.49
15,C[C@H]1CN(c2ccccn2)C[C@@]12CCN(Cc1cccnc1)C2=O.O=C(O)C(F)(F)F.O=C(O)C(F)(F)F,111.4
16,Cc1cc(N)nc(SC2CCN(c3ccccc3)C2=O)n1 (stereo unspecified),-22.79
17,Cc1cc(CN(C)C(=O)NC2CCCN(c3ncccn3)C2)no1 (stereo unspecified),-2.323
18,CNC(=O)c1cc2c(nc1N(C)C)CCN(S(=O)(=O)N(C)C)CC2.O=C(O)C(F)(F)F,-4.998
19,CC1c2ncc(Cn3cccn3)n2CCN1Cc1ccc(F)cc1.O=C(O)C(F)(F)F (stereo unspecified),95.73
20,O=C(CNc1cc2c(cc1Cl)OCCO2)NCC(F)(F)F,19.2
21,CN(C)C(=O)[C@H]1CC[C@@H]2[C@@H](CCN2C(=O)N(C)C)O1,-14.11
22,COCC1CCN(C(=O)c2cc(O)nc(CC(C)C)c2)CC1,9.231
23,Fc1cccc(-c2nnn3c2COCC(CNCc2nccs2)C3)c1.O=C(O)C(F)(F)F (stereo unspecified),-16.94
